# Reference: PubChem BioAssay (NCI)
# Values joined by “and” are separate entries in the source; they are usually repeats but may differ in a detail not shown here. Identical values can stand only once. Compounds without any hit were thinned out: in the full panel of roughly 83,000, 20% have a hit.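 Cells were grown in 96-well plates and exposed to the test compound at a single concentration for 48 hours; results are reported as percent growth, with values below 10 considered active.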 Active and inactive are the calls of the source.
# System: HS 578T breast
# Assay: NCI-60 one-dose screen, 48 h (100 = growth as untreated, 0 = no growth, -100 = all killed)
# Conditions: 10 µM
# Experimental: Growth inhibition of the HS 578T human tumor cell line is measured as a screen for anti-cancer activity. Cells are grown in 96 well plates and exposed to the test compound for 48 hours. Compounds are tested at a single concentration, which is 10^-5 M for most compounds. The reported endpoint is percent growth (GI% or GIPRCNT), where numbers from 0 - 100% represent growth inhibition, and numbers from -100% - 0 represent cell death. For example, a value of 40 represents 60% growth inhibition. A value of 0 means no net growth occurred over the course of the experiment. A value of -40 indicates 40% of cells at the beginning of the experiment died by the end of the experiment. A value of -100 means all cells are dead at the end of the experiment.
# NCI-60 Human Tumor Cell Lines Screen was performed using the standard one-dose NCI protocol, which is described in more detail at https://dtp.cancer.gov/discovery_development/nci-60/default.htm.
# Compounds with GIPRCNT values below 10 were considered active. Activity score was based on GIPRCNT using the following formula: […]
# Score is 0 for GIPRCNT values of 100 or above, 50 for GIPRCNT values of 0, and 100 for GIPRCNT values of -100.
row,Structure (SMILES),growth
1,CC(=O)/C=C/c1ccc(OCc2ccc(Cl)cc2)cc1,97.3% (inactive)
2,COc1ccc(C(=O)/C=C/c2ccc(OCc3ccc(Cl)cc3)cc2)cc1OC,93.5% (inactive)

# Same assay, conditions: 10 µM unless noted
row,Structure (SMILES),growth
1,CC(=O)c1nn(-c2ccccc2)/c(=N/N=Cc2cn(-c3ccccc3)nc2-c2cc3ccccc3oc2=O)s1,115% (inactive)
2,O=C(Nc1ncc(Cc2cccc(C(F)(F)F)c2)s1)c1ccc2c(c1)OCCO2,21.4% (inactive)
3,N#C/C(=C\c1ccccc1Cl)c1cc2ccccc2[nH]1,92.9% (inactive)
4,COC(=O)[C@H]1Cc2c([nH]c3ccccc23)[C@@H](c2cccs2)N1,103% (inactive)
5,COc1c(NC=O)c2c(c([N+](=O)[O-])c1OC)C(=O)OC2,109% (inactive) and 86.8% (inactive)
6,O=C(Nc1ccc2ncsc2c1)c1csc(Nc2ccc3[nH]ncc3c2)n1,37.7% (inactive)
7,OCCN1CCN(c2cc(-c3cccc(OC(F)(F)F)c3)nc3ccc(N4CCCC4)cc23)CC1,53.9% (inactive)
8,c1ccc(Cc2cccc[n+]2C(c2ccccc2)c2ccccc2)cc1,90.6% (inactive)
9,C[C@@H]1CC[C@@H]2[C@@H]1[C@H](OC(=O)/C=C/c1ccccc1)[C@]1(c3ccccc3)C[C@@H](NC(=O)CO)[C@@]2(C)O1,92% (inactive)
10,O=C1CCc2c(sc3[nH]c(=S)n(Cc4ccc(Cl)cc4)c(=O)c23)C1,5.06% (active)
11,C[N+]1=C(/C=C\C=C\c2ccccc2)C(C)(C)c2ccccc21,25% (inactive)
12,C#CCOc1cccc(Nc2ncc3ncn(C4CCN(C(=O)CCl)C4)c3n2)c1 (stereo not given),82.2% [6.25 µM] (inactive)
13,O=S(=O)(O)c1ccc(N=Nc2ccc(N=Nc3cccc4ccccc34)c(S(=O)(=O)O)c2)cc1,104% (inactive)
14,COC(=O)/C=C1/SC(=Nc2ccc([N+](=O)[O-])cc2)N(CCc2c[nH]c3ccccc23)C1=O,63.5% (inactive)
15,CCCCSc1ccc2nc(-c3ccc(OCCCN=C(N)N)cc3)cn2c1,35.5% (inactive)
16,CC[C@H](C)[C@H](NC(=O)[C@@H](N)CCC(N)=O)C(=O)N[C@@H](Cc1ccc(O)cc1)C(=O)N[C@@H](CCCCN)C(=O)N[C@@H](CCCCN)C(=O)N[C@@H](Cc1ccc(O)cc1)C(=O)N[C@@H](CCCNC(=N)N)C(=O)N[C@H](C(=O)N[C@@H](Cc1c[nH]c2ccccc12)C(=O)N[C@@H](Cc1ccc(O)cc1)C(=O)N[C@@H](CCCNC(=N)N)C(=O)N[C@@H](CCCCN)C(=O)N[C@@H](C)C(=O)N[C@@H](Cc1c[nH]c2ccccc12)C(=O)N[C@@H](CCCCN)C(=O)N[C@H](C(=O)N[C@@H](CC(C)C)C(=O)NCC(=O)N[C@@H](CCCCN)C(=O)N[C@H](C(N)=O)C(C)C)C(C)C)[C@@H](C)O,-13% (active)
17,CCCCCO/N=C\c1c2c(O)c3c(O)c(C)c4c(c3c1O)C(=O)C(C)(O/C=C\C(OC)C(C)C(OC(C)=O)C(C)C(O)C(C)C(O)C(C)/C=C\C=C(\C)C(=O)N2)O4 (stereo not given),1.16% (active)
18,Cc1[nH]c(C(=O)Nc2nc3ccc(NC(=O)CCN)cc3s2)c(Cl)c1Cl,90.8% (inactive)

row,Structure (SMILES),growth
1,N=C(N)c1ccc(-c2ccc(-c3ccc(F)cc3)s2)nc1,84.2% (inactive)
2,CCCCCC#CC1OC23CCCCC2C(C#N)(C(=N)O3)C1(C#N)C#N (stereo not given),94.1% (inactive)
3,O=C(NCCCN1CCCCC1)c1ccc(-c2nc3ccc4[nH]ncc4c3c3c2CCCC3)cc1,14.4% (inactive)
4,N#CC(Cc1cccc2ccccc12)c1cc2ccccc2[nH]1 (stereo not given),89.7% (inactive)
5,N#Cc1cc(-c2ccnc(Nc3ccc(NC(=O)CCl)cc3)n2)ccc1N1CCCC1,12.6% (inactive)
6,CCCCCCCC/C=C\CCCCCCCCOc1ccccc1CC(=O)NCC[N+]1(C)CCOCC1,92.9% (inactive)
7,Cc1ccc2nc3ccccc3c(NCc3ccc(Cl)cc3)c2c1,77.8% (inactive)
8,N=C1/C(=C2\NC3C=CC=CC3S2)C(c2ccc(Cl)cc2)C2C(=O)N(c3ccccc3)C(=S)N12 (stereo not given),99.2% (inactive)
9,COc1cc2cc(NCc3ccncc3)nc(C)c2cc1OC,83.5% (inactive)
10,C/C(=C(\c1ccc(OCCN2CCOCC2)cc1)c1ccc(OC(=O)C2CCCCC2)cc1)c1ccc(Cl)cc1,97.9% (inactive)
11,N#Cc1ccccc1OCC(=O)Nc1nc2c(s1)COc1ccccc1-2,99.7% (inactive)
12,COCCn1cc(-c2nc(-c3cn(CCOC)c4ncccc34)cs2)c2ccccc21,86.7% (inactive)
13,CN1CCN(Cc2ccc(NC(=O)c3nc4ccc5[nH]ncc5c4c4c3CCCC4)cc2C(F)(F)F)CC1,-35.4% (active)
14,Cc1n(Cc2ccc3ccccc3c2)c(Cl)c(Cl)[n+]1Cc1ccc2ccccc2c1,46.6% (inactive)
15,O=C(CCl)n1nnnc1Cc1ccccc1,121% (inactive)
16,COc1ccc(CCNC(=O)COc2cc3c(Nc4ccc(F)c(Cl)c4)ncnc3cc2OC)cc1OC,92.4% (inactive)
17,CCOc1ccc(N2C(N)=NC(N)=NC2(C)C)cc1,35.9% (inactive) and 96% (inactive)
18,BrC1=C(Br)C(Br)(Br)C(Br)=C1Br,118% (inactive)

# Same assay, conditions: 100 µM
row,Structure (SMILES),growth
1,CC(=O)/C=C/c1ccc(OCc2ccc(Cl)cc2)cc1,51.9% (inactive)
2,COc1ccc(C(=O)/C=C/c2ccc(OCc3ccc(Cl)cc3)cc2)cc1OC,-1.6% (active)
